Test results from PubChem BioAssay AID504832 (National Center for Advancing Translational Sciences (NCATS), 2011).
Screen size: about 310,000 compounds; about 18,000 (5.8%) were called active. Roughly 22% stayed inconclusive and do not appear here. The entries come from a sample that favours actives as a whole. Unmarked numbers belong to inactive results. Calls follow the shape of the dose curve; as a rule, active = well fitted inhibition curve with a large enough effect; inconclusive = small, poorly fitted or top-dose-only effect, or another doubt; inactive = no such curve, though single readings can be large or run the other way.

Assay: Primary qHTS for delayed death inhibitors of the malarial parasite plastid, 48 hour incubation
Details: P. falciparum luciferase growth in erythrocytes; series mostly up to 28.7 µM; activity change, negative = inhibition: at the top concentration
In short: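 Growth was read as firefly luciferase luminescence after a 48 h, 37 C, 5% CO2 exposure of compounds to reporter-bearing P. falciparum cultures (0.1% parasitemia, 2% hematocrit final) in Albumax-supplemented RPMI 1640.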
% is scaled to controls: 0 for no effect and ±100 for the full control effect; potency is read from the fitted curve at half-maximal effect.

| Structure (SMILES) | activity change, negative = inhibition [%] | Potency |
| --- | --- | --- |
| CC1CCCN(S(=O)(=O)c2ccc(-c3ccc(=O)[nH]n3)o2)C1 (stereo not drawn) | -25.8 |  |
| CCC(=O)Nc1ccc(Nc2nc(Cl)nc(Nc3ccc(NC(=O)CC)cc3)n2)cc1 | 21.1 |  |
| O=C(COCc1cc(-c2ccc3c(c2)OCO3)on1)N1CCN(c2cccc(Cl)c2)CC1 | 27.3 |  |
| CCc1ccc(C(CNc2nc(C(F)(F)F)nc3ccccc23)N(C)C)cc1 (stereo not drawn) |  | 11.7 µM (active) |
| O=C1CC2(CCN(C(=O)COc3ccc(F)cc3)CC2)Oc2ccccc21 | -9.25 |  |
| Cc1nonc1NC(=O)c1oc2ccccc2c1C |  | 9.28 µM (active) |
| CSCc1cc(N2CCOCC2)nc(SCc2ccc(Cl)cc2Cl)n1 |  | 13.1 µM (active) |
| Cc1ccc(OCCC(=O)OCC(=O)N2c3ccccc3NC(=O)C2(C)C)cc1 | -0.565 |  |
| O=C(CNC(=O)c1ccc(Br)o1)NCC1CCCO1 (stereo not drawn) | 24.5 |  |
| CCN(CC)CCn1c2c(c(SCC(=O)Nc3nc4ccccc4s3)nc1=O)CCCC2 | -4.88 |  |
| CN(C(=O)COC(=O)CCCc1c[nH]c2ccccc12)c1c(N)n(Cc2ccccc2)c(=O)[nH]c1=O | 3.11 |  |
| C=CCn1c(SCC(=O)Nc2ccc(NC(C)=O)cc2)nc2sc(C)c(C)c2c1=O | -19.7 |  |
| COc1ccc(NC(=O)CCS(=O)(=O)c2cc3c(cc2Cl)NC(=O)CO3)cc1OC | 21.5 |  |
| O=C(OCC(=O)N1CCCC1=O)c1cc(S(=O)(=O)N2CCOCC2)ccc1Cl | 5.49 |  |
| COc1ccc(-c2nn(-c3ccccc3)cc2C(=O)Nc2nccs2)cc1OC |  | 13.1 µM (active) |
| COc1ccc(NS(=O)(=O)c2cccc(C(=O)NCCc3ccc(S(N)(=O)=O)cc3)c2)cc1 | -22 |  |
| COc1ccc(C)cc1NC(=S)N1CCOCC1 | 0.499 |  |
| CCOC(=O)c1c(NC(=S)NC(=O)c2ccco2)sc2c1CCCC2 | 5.52 |  |
| CCOCCCNC(=S)Nc1ccc2nc(N3CCN(CC)CC3)cc(C)c2c1 | -7.67 |  |
| O=C(NNC(=O)c1ccc(-n2cncn2)c([N+](=O)[O-])c1)c1ccccc1 | -10.8 |  |
| CC(C)(C)c1cc[n+](-c2[nH]c(=O)sc2/C=N/N=C(\[O-])c2ccccc2)cc1 | -0.526 |  |
| CC(=O)Nc1ccc(NC(=O)CCN2C(=O)C3CC=CCC3C2=O)cc1 (stereo not drawn) | -5.38 |  |
| C=CCCN(Cc1ccccc1)S(=O)(=O)c1ccccc1Br | 1.07 |  |
| Cc1ccc(C)c(OCC(=O)NNC(=O)C2CCC2)c1 | 11 |  |
| O=C(O)c1cc2c(cc1NC(=O)c1c(F)cccc1Cl)OCCCO2 | 6.31 |  |
| CC(Oc1ccc(Br)cc1)C(=O)NCC(c1ccco1)N1CCCCC1 (stereo not drawn) |  | 11.7 µM (active) |
| CC1(NC(=O)CCS(=O)(=O)c2ccc(Cl)cc2)CCS(=O)(=O)C1 (stereo not drawn) | 4.95 |  |
| Cc1[nH]c2ccccc2c1CCN(Cc1cccs1)C(=S)NC(C)(C)C | -11.3 |  |
